# Screening data: PubChem BioAssay, National Center for Advancing Translational Sciences (NCATS)
# In the library only some 2.8% were active in any assay of this set; here they are far more common.
# RGS4 inhibitor – blocks human RGS4-accelerated GTP hydrolysis. 0.039% of 390,000 active. Potency, µM (series often up to 114 µM), actives largely listed as inhibitors. Transcreener GDP fluorescence polarization, RGS4-accelerated GTP hydrolysis; active = well fitted inhibition curve with a large enough effect; inconclusive = small, poorly fitted or top-dose-only effect; inactive = no such curve, though single readings can be large or run the other way; note: nearly all actives have a fitted effect of over 75% in size
# Target sequence (P49798 whole entry, looked up): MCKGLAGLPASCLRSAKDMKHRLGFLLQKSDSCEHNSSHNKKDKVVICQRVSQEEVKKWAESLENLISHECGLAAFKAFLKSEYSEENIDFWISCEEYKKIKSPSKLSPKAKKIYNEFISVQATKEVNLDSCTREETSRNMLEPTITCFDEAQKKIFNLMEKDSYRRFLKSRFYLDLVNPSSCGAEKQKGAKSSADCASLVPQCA
#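 MLSMR compounds (23 nl, pin-transferred) preincubated 10 min at room temperature with a 500nM (2x) first reagent, then RGS4 at 900nM (2x) plus Transcreener GDP mix added; fluorescence polarization (620/688 nm) read before and after 90 min at 30 °C.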
# pAkt inh – Akt phosphorylation inhibition | activity change, % for hits at 50 µM | 0.32% of 360,000 active | Neuro2A IGF-stimulated pAkt S473 HTRF, 20 min; hits give low values; in the data active = activity change below about -80%; inconclusive = mostly about -51% to -80%
#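 Neuro2A cells (4,500/well, DMEM with 0.5% FBS) were treated with compound at a single 50 µM final concentration, stimulated with 6 nM IGF for 20 min at 37 °C, and lysed. Phospho-Akt Ser473 was read by HTRF as 665/615 ratio ×10^4.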
# D3 ag – activates the human D3 dopamine receptor; P35462; D3R DiscoveRx beta-arrestin cells, luminescence, 90 min; max activation, %; 0.58% of 410,000 active; AID 652048; in the data active = max activation above about 30%
#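 Agonist mode: compounds and dopamine controls were applied to plated cells for 90 min at 37 degrees C after an overnight attachment at 1500 cells/well. Luminescent read-out followed 30 - 60 minutes at room temperature with DiscoveRx detection reagent.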
# D3 antag – blocks the human D3 dopamine receptor; P35462; D3R cells, DiscoveRx beta-arrestin luminescence, antagonist mode; hits give low values; max response, negative = inhibition, %; 2.5% of 360,000 active; in the data active = max response below about -50%; inconclusive = no clear call, values can overlap the other calls
#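 Cells expressing the human receptor were seeded at 1500 cells/well, incubated overnight at 37 degrees C in 5% CO2, then exposed to library compounds with dopamine controls for 90 minutes at 37 degrees C before luminescent detection.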
# LDHA inh – inhibitors of human lactate dehydrogenase A; AID 1347041; 0.15% of 480,000 active; P00338; purified LDHA, NADH/diaphorase-resazurin fluorescence; hits give low values; activity change, % (values are at about 110 or 230 µM); in the data active = activity change below about -30%; inconclusive = mostly about -25% to -30%
#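 Remaining NADH was detected by diaphorase (0.133 mg/mL) converting 37 µM resazurin to fluorescent resorufin, read at 0 and 20 minutes. The preceding 5-minute room-temperature reaction used 2 nM LDHA, 0.2 mM sodium pyruvate and 0.06 mM NADH at pH 7.4.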
# PI4K2A inh – inhibitors of human PI4K2A; 0.13% of 420,000 active; activity change, negative = inhibition, % at 76.9 µM; purified PI4K2A, ADP-Glo luminescence, 1 h; hits give low values; in the data active = activity change below about -50%; inconclusive = mostly about -30% to -49%
# Target sequence (Q9BTU6 whole entry, looked up): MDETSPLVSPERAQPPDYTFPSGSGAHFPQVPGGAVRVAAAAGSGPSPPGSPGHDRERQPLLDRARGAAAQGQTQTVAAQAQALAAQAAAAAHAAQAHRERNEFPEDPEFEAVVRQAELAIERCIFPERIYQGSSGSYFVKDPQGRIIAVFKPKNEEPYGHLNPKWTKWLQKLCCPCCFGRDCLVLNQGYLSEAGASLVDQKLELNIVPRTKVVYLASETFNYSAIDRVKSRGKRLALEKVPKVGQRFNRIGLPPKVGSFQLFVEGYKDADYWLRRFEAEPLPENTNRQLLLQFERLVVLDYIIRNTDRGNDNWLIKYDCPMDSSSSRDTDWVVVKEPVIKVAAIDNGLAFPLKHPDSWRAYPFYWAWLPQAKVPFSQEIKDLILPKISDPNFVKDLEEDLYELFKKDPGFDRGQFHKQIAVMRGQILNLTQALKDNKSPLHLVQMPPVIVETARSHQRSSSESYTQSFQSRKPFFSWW
#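 PI4K2A activity was measured by ADP-Glo luminescence: enzyme (4 ug/mL stock) and phosphatidylinositol (1.2 mM stock) in Tris pH 7.5/MgCl2/EGTA/Triton X-100 buffer were reacted with ATP (300 microM stock) for one hour at ambient temperature.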
# Hits are given with their value; - = inactive; ? = inconclusive; . = no result shown; ! = a repeat was not active; [ ] = dose if it differs, or a comment.
SMILES,RGS4 inhibitor,pAkt inh,D3 ag,D3 antag,LDHA inh,PI4K2A inh
CCN(CC)S(=O)(=O)c1ccc(-c2nc(C#N)c(NCc3cccnc3)o2)cc1,.,.,.,.,-,.
CCCCN(C)CCOc1ccccc1OCC,-,-,-,-98,-,-
CCCCn1nnnc1C(c1ccccc1OC(F)(F)F)N1CCN(C/C=C/c2ccccc2)CC1 (centres undefined),.,-,-,-59.0,-,-
Cc1cc(C)c2c(CC(=O)Nc3ccc(C)c(C)c3)coc2c1,.,.,.,.,-,.
COc1ccc(OC)c(C2CC(=O)Nc3c(C(=O)O)cn(-c4ccc(F)cc4)c32)c1 (centres undefined),.,.,.,.,-,.
CN(C)CCCOC(=O)/C=C/c1ccccc1,.,.,.,.,-,.
COc1ccc(NC(=O)N2CCC(N(C)S(C)(=O)=O)CC2)cc1,.,.,.,.,-,.
Cc1ccc(CN(C)C(=O)c2cccc(S(=O)(=O)N3CCc4ccccc43)c2)cc1,-,-,-,-52,-,-
Cc1cc(C)c2c(-n3cccc3)c(C(=O)NNS(=O)(=O)c3ccc(Cl)cc3)sc2n1,-,-,-,-56.0,-,-
N#C/C(=C\c1ccc(-c2cccc(C(=O)O)c2)o1)C(=O)N1CCOCC1,.,.,.,.,-,.
c1ccc(CCN(Cc2ccccc2)C2CCN(C3CCCC3)CC2)cc1,-,-,-,-65.2,-,-
COCCn1c(=O)c2c(nc3n2CCCN3CCc2ccccc2)n(C)c1=O,-,-,102.4,-,-,-
Fc1ccc(CSc2nnc(-c3cccnc3)o2)cc1Br,.,.,.,.,-,.
COCCCn1c(N)c(-c2nc3ccccc3n2C)c2nc3ccccc3nc21,-,-,-,-87.9,-,-
CCCCn1c(SCC(=O)N2CCC(C)CC2)nc2ccsc2c1=O,-,-,30,-,-,-
CCCCNc1c(-c2ccc(SC(C)CC)cc2)nc2ccccn12 (centres undefined),-,-,30.2!,-,-,-
CCC12CN(C(=O)c3ccccc3)CC(CC)(CN(C(=O)c3ccccc3)C1)C2=O,.,.,.,.,-,.
CC1CCN(CCOCCOc2ccccc2-c2ccccc2)CC1,-,-,-,-82,-,-
CCOCc1c(C(=O)N2CCN(CCOc3ccc(Cl)cc3)CC2)oc2ccccc12,-,-,108.0,-,-,-
Cc1ccc(N(CC(O)CN2CCCCC2)S(=O)(=O)c2ccccc2)cc1 (centres undefined),-,-,-,-77.1,-,-
CCN1C(=O)[C@H]2[C@H]3CN=C(SCc4ccc(C)cc4)N3[C@@](Cc3ccccc3)(C(=O)OC)[C@H]2C1=O,-,-,-,-57,-,-
Cc1cccc(-c2n[nH]c(=S)n2/N=C/C=C/c2ccco2)c1,?,-,-,-98,-,-
O=C(COC(=O)C1CCOCC1)c1ccc[nH]1,.,.,.,.,-,.
O=S(=O)(/C(=C/c1cccs1)c1nc2ccccc2[nH]1)c1ccccc1,.,.,.,.,-,.
Cc1ccc2[nH]c(C(=O)NCc3ccccc3C)cc2c1,.,.,.,.,-,.
SMILES,RGS4 inhibitor,pAkt inh,D3 ag,D3 antag,LDHA inh,PI4K2A inh
Nc1cc(N)c(OCC(F)(F)F)cc1OCC(F)(F)F,-,-,-,-56,-,?
CC(C)C[C@@H](CN)NC(=O)c1nc[nH]c1C(=O)N[C@@H](Cc1ccccc1)C(=O)CNC[C@H](C)NC(=O)c1nc[nH]c1C(=O)N[C@@H](C)C(=O)O,-,-,43.2,-,-,-
CCCCOc1ccc(C2=NC(c3ccccc3)=Nc3ccc(OC)cc3N2)cc1,-,.,-,.,-,-
Cc1ccc2c(c1)N(CC(=O)N1CCCC1)C(=O)c1cccnc1O2,-,-,-,-86,-,-
O=C(CCN1CCOCC1)c1ccc(N2CCCCC2)cc1,-,-,-,-76,-,-
Cc1ccc(C)c(N2CCN(C(=O)c3cn(CC(C)C)c(=O)c4c3c3ccccc3n4C)CC2)c1,-,.,-,.,-,-
CCOC(=O)c1c(C)oc2c1c(C=NCc1ccccn1)c(O)c1ccccc12,-,-,-,-105,-,-
COC(=O)c1ccc(/C=C(/C#N)C(=O)c2ccsc2)cc1,.,.,.,.,-,.
CCN(CC)C(=O)[C@H]1CC(CC(=O)NC(C)(C)C)C(=O)N2CCc3c([nH]c4ccccc34)[C@]12C (some centres undefined),-,-,-,-,-,-
COCCN(CCOC)C(=O)c1cc(-c2cccs2)nc2ccccc12,.,.,.,.,-,.
CC(=O)c1c(C)[nH]c(C(=O)NCCN2CCC(C)CC2)c1C,-,-,-,-51.3,-,-
O=C(O)c1cccc(C(=O)O)c1,-,-,-,-,-,-
C=CCNCCCCOc1c(Cl)cc(C)cc1Br,-,.,-,-,-,-
CCN1CCN(c2oc(/C=C/c3cccs3)nc2C#N)CC1,.,.,.,.,-,.
CC(=O)c1c(C)[nH]c(-c2csc(NC(C)C)n2)c1C,.,.,.,.,-,.
CC(C)CC1Nc2ncnc(N3CCN(c4ccccc4)CC3)c2N(Cc2ccc(Br)cc2)C1=O (centres undefined),-,-,-,-,-,-
Cn1c(=O)c2[nH]c(NCc3ccc(F)cc3)nc2n(C)c1=O,.,.,.,.,-,.
c1ccc(COc2cccc(-c3cc4nc(NCCc5ccncc5)ccn4n3)c2)cc1,.,-,88,-,-,-
CC(CCc1ccccc1)N1CCN(Cc2ccccc2)CC1 (centres undefined),-,-,-,-87.1,-30.6,-
O=C(CC1S/C(=N/N=C/c2ccco2)NC1=O)Nc1cccc(Cl)c1Cl (centres undefined),-,-,-,-61.4,-,-
CCc1ccc(CNCc2ccc(OCC(O)CN(C)Cc3ccccc3)cc2)nc1 (centres undefined),-[11.4 µM],-,-,-53.8,-,-
Cc1ccc(OCC(=O)Nc2c(C)ccc3nsnc23)cc1C,.,.,.,.,-,.
CCNC(=O)c1ccc2nc(-c3ccccc3)c(-c3ccccc3)nc2c1,-,.,.,.,-,.
COc1ccc2c3c([nH]c2c1)[C@H]1C[C@H]2[C@H](C[C@@H](O)[C@H](OC)[C@H]2C(=O)O)CN1CC3,-,-,-,-,-,-
COc1ccccc1NC(=O)c1ccc(NC(=O)c2ccccc2SCC2CCCO2)cc1 (centres undefined),.,.,.,.,-,.
SMILES,RGS4 inhibitor,pAkt inh,D3 ag,D3 antag,LDHA inh,PI4K2A inh
COc1cc(OC)c2c(-c3ccccc3)cc(=O)oc2c1C(CCN1CCCCC1)c1ccc2c(c1)OCO2 (centres undefined),-,-,-,?,-,-
COc1ccc(C(=O)COc2ccccc2N2C(=O)C3C4C=CC(C4)C3C2=O)cc1 (centres undefined),-,-138.6%,-,-,-,-
CCOC(=O)c1cc2c(C(F)(F)F)cc(-c3cccnc3)nc2o1,-,-112.2%,-,-,-,-
O=C(CCn1c(=O)oc2ccccc21)NCCCN1CCN(c2ccc(F)cc2)CC1,-,.,-,-52,-,-
NCCS,?,-,65!,-85,-,-
COc1ccc(C2=CC3=C(Br)C(=O)C(C)(OC(=O)c4ccco4)C(=O)C3=CO2)cc1 (centres undefined),?,-,-,-,-,?
COC(=O)N1C(=O)[C@@](c2ccccc2)(C2CCCCC2)N1C(=O)OC,-,-,-,-54.2,-,-
